Assay results: PubChem BioAssay (NCI)
This is part of a sample that, as a whole, favours compounds with a hit. Of some 83,000 tested, about 20% had one in any assay.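 Values shown are percent growth following 48 h exposure of cells in 96-well plates to a single concentration of compound; below 10 was considered active.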 Activity calls are given as the source filed them.

Tested on: HL-60(TB) leukemia
Assay: NCI-60 one-dose screen, 48 h (100 = growth as untreated, 0 = no growth, -100 = all killed)
Conditions: 10 µM unless noted

SMILES | growth
Cn1c(=O)c2c(c3ccccc31)OC(N)=C(C#N)C21C(=O)c2ccccc2C1=O | 98.1% (inactive)
O=C(CN1CCCCCC1)Nc1nc2ccc(NCc3ccc(Cl)cc3)cc2s1 | 95.9% (inactive)
COC12C=C/C(=C(/C(=O)OCCSc3ccnn3C)C(=O)CCCCCCCCC3(OC)C=C/C(=C(/C(=O)OCCSc4ccnn4C)C(=O)CCCCCCCC1)O3)O2 | -6.91% (active)
O=C(Nc1cccc(C(F)(F)F)c1)Nc1ccc(OCc2nnc(-c3ccc(Cl)cc3)o2)c(F)c1 | 92.5% (inactive)
Oc1[nH]c2ccccc2c1/C=c1/cc2c(c(-c3ccc(C(F)(F)F)cc3)n1)=Nc1ccccc1-2 | 19.2% (inactive)
CCOC(=O)C1=CCC(n2cc(F)c(=O)[nH]c2=O)O1 (stereo not given) | 83.6% (inactive)
CC/C=C\CCC/C=C1/C(=O)C=C[C@@H]1C/C=C\CCCC(=O)O | 10.9% (inactive)
CCCCn1c(C)nc2cc(Nc3nc(N4CCCCC4)nc4nc[nH]c34)ccc21 | 78.4% (inactive)
COc1cc(/C=C/C(=O)c2cccc(-n3cc(-c4ccc(Cl)cc4)[nH]c3=O)c2)ccc1O | -19.9% (active)
COc1cc2nc(Cl)nc(Nc3cccc(C(=O)/C=C/c4ccccc4)c3)c2cc1OC | 70.1% (inactive)
COc1ccc(-c2cn3c(ccc4ccccc43)n2)cc1 | 109% (inactive)
CCOC(=O)Nc1ccc2nc(Sc3ccc(Cl)cc3)sc2c1 | 10.1% (inactive)
CCCCN(CCCC)C(=O)[C@H](CC)[C@@H]1CC[C@@H](C)[C@@H]([C@H](C)[C@@H](O)[C@@H](C)C(=O)[C@H](CC)C2O[C@]3(C=C[C@@H](O)[C@]4(CC[C@@](C)([C@H]5CC[C@](O)(CC)[C@H](C)O5)O4)O3)[C@H](C)C[C@@H]2C)O1 (stereo not given in full) | -40.8% (active)
O=C1CCNC1 | 103% (inactive)
CCOC(=O)c1c(NC(=O)c2ccc(Cl)cc2)sc2c(CN(C)C)c(O)ccc12 | 12.5% (inactive)
CS(=O)CC1=NC(=N)N=C1CS(C)=O (stereo not given) | 91.2% (inactive)
FC(F)(F)c1cc(-c2nnc3n2N=C(Cl)CS3)cc(C(F)(F)F)c1 | 93.2% (inactive)
C=C1C(=O)O[C@H]2[C@H]1CC/C(COC(=O)NCc1ccc(OC)c(OC)c1)=C\CC[C@@]1(C)O[C@@H]21 | 35.8% (inactive)
O=C(CN1CCNCC1)N1CCOCC1 | 68.5% (inactive)
CC1(c2ccccc2)NC(=O)NC1=O (stereo not given) | 104% (inactive)
CC(C)N(CCNc1nc(C(Cl)(Cl)Cl)nc2cc(Cl)ccc12)C(C)C | -0.349% (active)
O=C1C(c2ccccc2)C2C=CC(C2)N1O (stereo not given) | 93% (inactive)
CCOC(=O)c1c(C)nc2c(c1N)/C(=C/c1ccc(OC)cc1)C(=O)N2Cc1ccccc1 | 45.8% (inactive)
CC(=O)OCC1OC(n2cnc3c(=S)nc(N)[nH]c32)C(OC(C)=O)C1OC(C)=O (stereo not given) | 81.2% (inactive)
COc1ccc(-c2cncnc2N)cc1OC | 95.8% (inactive)
